Measurements from the supplement of paper PMC6288085.
Structures can show the parent of a compound that is named as a salt. ± gives the uncertainty stated by the source.

test system: Caenorhabditis elegans N2; assay: food intake (mean delta OD600 / animal over 72 h) with 50 uM loxapine co-treatment (OD600 units per animal); higher = more food eaten (less suppression of loxapine-induced hyperphagia); details: first compound 33 µM, loxapine concentration 50 µM
Procedure: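 C. elegans N2 adults (FUDR-sterilised, day 1) in 96-well plates fed gamma-irradiated bacteria. Each library drug (MedChemExpress FDA-approved library) at 33 uM was combined with loxapine at 50 uM. Food intake was measured as bacterial clearance: the change in OD600 from day 1 to 72 h, normalised per animal (mean over 14-21 wells of about 10-12 worms). Drugs flagged for bacterial lysis or sickness were excluded by the authors.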

Compound | food intake
O=C(O)CCNC(=O)c1ccccc1 [betamipron] + CN1CCN(C2=Nc3ccccc3Oc3ccc(Cl)cc32)CC1 [loxapine] | 0.0228 ± 0.0023
CC(=O)OCC(=O)[C@@]1(O)CC[C@H]2[C@@H]3CCC4=CC(=O)CC[C@]4(C)[C@H]3C(=O)C[C@@]21C [cortisone (acetate)] + CN1CCN(C2=Nc3ccccc3Oc3ccc(Cl)cc32)CC1 [loxapine] | 0.0231 ± 0.0059
CC(C)(C)C(=O)OCOP(=O)(COCCn1cnc2c(N)ncnc21)OCOC(=O)C(C)(C)C [Adefovir dipivoxil] + CN1CCN(C2=Nc3ccccc3Oc3ccc(Cl)cc32)CC1 [loxapine] | 0.0231 ± 0.0029
C=CCNC(N)=S [allylthiourea] + CN1CCN(C2=Nc3ccccc3Oc3ccc(Cl)cc32)CC1 [loxapine] | 0.0237 ± 0.003
CCOC(=O)c1c(CSc2ccccc2)n(C)c2cc(Br)c(O)c(CN(C)C)c12 [arbidol (hydrochloride)] + CN1CCN(C2=Nc3ccccc3Oc3ccc(Cl)cc32)CC1 [loxapine] | 0.0227 ± 0.0057
O=C1NC(=O)C(c2ccccc2)(c2ccccc2)N1 [phenytoin] + CN1CCN(C2=Nc3ccccc3Oc3ccc(Cl)cc32)CC1 [loxapine] | 0.0218 ± 0.0037
CCc1c2c(nc3ccc(OC(=O)N4CCC(N5CCCCC5)CC4)cc13)-c1cc3c(c(=O)n1C2)COC(=O)[C@]3(O)CC [Irinotecan] + CN1CCN(C2=Nc3ccccc3Oc3ccc(Cl)cc32)CC1 [loxapine] | 0.022 ± 0.003
S=C=Nc1ccc(N=C=S)cc1 [p-Phenylene diisothiocyanate] + CN1CCN(C2=Nc3ccccc3Oc3ccc(Cl)cc32)CC1 [loxapine] | 0.0229 ± 0.0028
NNC(=O)c1ccncc1 [isoniazid] + CN1CCN(C2=Nc3ccccc3Oc3ccc(Cl)cc32)CC1 [loxapine] | 0.0217 ± 0.0032
CC(=O)Nc1ncc([N+](=O)[O-])s1 [nithiamide] + CN1CCN(C2=Nc3ccccc3Oc3ccc(Cl)cc32)CC1 [loxapine] | 0.0244 ± 0.0027
CC(=O)NC(Cc1ccccc1)C(=O)O (racemic) [N-acetyl DL-phenylalanine] + CN1CCN(C2=Nc3ccccc3Oc3ccc(Cl)cc32)CC1 [loxapine] | 0.0223 ± 0.0049
CC1CNc2c(cccc2S(=O)(=O)N[C@@H](CCCNC(=N)N)C(=O)N2CC[C@@H](C)C[C@@H]2C(=O)O)C1 (stereo not given in full) [argatroban (monohydrate)] + CN1CCN(C2=Nc3ccccc3Oc3ccc(Cl)cc32)CC1 [loxapine] | 0.0229 ± 0.002
N=C(N)c1ccc(OCCCCCOc2ccc(C(=N)N)cc2)cc1 [pentamidine (isethionate)] + CN1CCN(C2=Nc3ccccc3Oc3ccc(Cl)cc32)CC1 [loxapine] | 0.0232 ± 0.0025
Fc1ccc([C@@H]2CCNC[C@H]2COc2ccc3c(c2)OCO3)cc1 [paroxetine (hydrochloride)] + CN1CCN(C2=Nc3ccccc3Oc3ccc(Cl)cc32)CC1 [loxapine] | 0.0221 ± 0.0043
CC(CN1c2ccccc2Sc2ccccc21)N(C)C (stereo not given) [promethazine (hydrochloride)] + CN1CCN(C2=Nc3ccccc3Oc3ccc(Cl)cc32)CC1 [loxapine] | 0.0219 ± 0.0024
CC(C)NCC(O)COc1ccc(CCOCC2CC2)cc1 (stereo not given) [betaxolol] + CN1CCN(C2=Nc3ccccc3Oc3ccc(Cl)cc32)CC1 [loxapine] | 0.0265 ± 0.0022
Nc1ccn([C@@H]2CS[C@H](CO)O2)c(=O)n1 [lamivudine] + CN1CCN(C2=Nc3ccccc3Oc3ccc(Cl)cc32)CC1 [loxapine] | 0.0212 ± 0.003
Nc1nc2c(ncn2COC(CO)CO)c(=O)[nH]1 [ganciclovir] + CN1CCN(C2=Nc3ccccc3Oc3ccc(Cl)cc32)CC1 [loxapine] | 0.0236 ± 0.0019
CC(C)(C)C(=O)C(Oc1ccc(Cl)cc1)n1ccnc1 (stereo not given) [climbazole] + CN1CCN(C2=Nc3ccccc3Oc3ccc(Cl)cc32)CC1 [loxapine] | 0.0235 ± 0.012
CC(C)[C@H](N)C(=O)OCCOCn1cnc2c(=O)nc(N)[nH]c21 [valacyclovir (hydrochloride)] + CN1CCN(C2=Nc3ccccc3Oc3ccc(Cl)cc32)CC1 [loxapine] | 0.0213 ± 0.0096

Compound | food intake
CN(C)[C@@H]1C(O)=C(C(N)=O)C(=O)[C@@]2(O)C(O)=C3C(=O)c4c(O)ccc(Cl)c4[C@@H](O)[C@H]3C[C@@H]12 [demeclocycline (hydrochloride)] + CN1CCN(C2=Nc3ccccc3Oc3ccc(Cl)cc32)CC1 [loxapine] | 0.0207 ± 0.0035
NC(=O)c1ncn([C@@H]2O[C@H](CO)[C@@H](O)[C@H]2O)n1 [ribavirin] + CN1CCN(C2=Nc3ccccc3Oc3ccc(Cl)cc32)CC1 [loxapine] | 0.0212 ± 0.0037
Cc1cc(C2CCCCC2)n(O)c(=O)c1 [ciclopirox] + CN1CCN(C2=Nc3ccccc3Oc3ccc(Cl)cc32)CC1 [loxapine] | 0.0218 ± 0.0041
CC[C@H]1OC(=O)C[C@@H](O)[C@H](C)[C@@H](O[C@@H]2O[C@H](C)[C@@H](O[C@H]3C[C@@](C)(O)[C@@H](O)[C@H](C)O3)[C@H](N(C)C)[C@H]2O)[C@@H](CC=O)C[C@@H](C)C(=O)/C=C/C(C)=C/[C@@H]1CO[C@@H]1O[C@H](C)[C@@H](O)[C@@H](OC)[C@H]1OC [Tylosin (tartrate)] + CN1CCN(C2=Nc3ccccc3Oc3ccc(Cl)cc32)CC1 [loxapine] | 0.021 ± 0.0039
Cc1ncc([N+](=O)[O-])n1CC(C)O (stereo not given) [secnidazole] + CN1CCN(C2=Nc3ccccc3Oc3ccc(Cl)cc32)CC1 [loxapine] | 0.0205 ± 0.0035
CC(=O)CCCCn1c(=O)c2c(ncn2C)n(C)c1=O [pentoxifylline] + CN1CCN(C2=Nc3ccccc3Oc3ccc(Cl)cc32)CC1 [loxapine] | 0.0226 ± 0.002
CN1C(=O)C[C@@H](C(=O)N[C@@H](Cc2c[nH]cn2)C(=O)N2CCC[C@H]2C(N)=O)NC1=O [taltirelin] + CN1CCN(C2=Nc3ccccc3Oc3ccc(Cl)cc32)CC1 [loxapine] | 0.022 ± 0.0034
NNc1nncc2ccccc12 [hydralazine (hydrochloride)] + CN1CCN(C2=Nc3ccccc3Oc3ccc(Cl)cc32)CC1 [loxapine] | 0.022 ± 0.017
CO/N=C(\C(=O)N[C@@H]1C(=O)N2C(C(=O)O)=C(CSC(=O)c3ccco3)CS[C@H]12)c1csc(N)n1 [ceftiofur (sodium)] + CN1CCN(C2=Nc3ccccc3Oc3ccc(Cl)cc32)CC1 [loxapine] | 0.0225 ± 0.0037
OCCN1C[C@H](O)[C@@H](O)[C@H](O)[C@H]1CO [miglitol] + CN1CCN(C2=Nc3ccccc3Oc3ccc(Cl)cc32)CC1 [loxapine] | 0.0214 ± 0.005
CC(=O)NCCCS(=O)(=O)O [Acamprosate (calcium)] + CN1CCN(C2=Nc3ccccc3Oc3ccc(Cl)cc32)CC1 [loxapine] | 0.023 ± 0.0036
CC[C@H]1OC(=O)[C@H](C)[C@@H](O[C@H]2C[C@@](C)(OC)[C@@H](O)[C@H](C)O2)[C@H](C)[C@@H](O[C@@H]2O[C@H](C)C[C@H](N(C)C)[C@H]2O)[C@](C)(O)C[C@@H](C)[C@@H]2N[C@@H](COCCOC)O[C@H]([C@H]2C)[C@]1(C)O [dirithromycin] + CN1CCN(C2=Nc3ccccc3Oc3ccc(Cl)cc32)CC1 [loxapine] | 0.0208 ± 0.0079
CC1=C(C)C(=O)C(C(CCCCCC(=O)O)c2ccccc2)=C(C)C1=O (stereo not given) [seratrodast] + CN1CCN(C2=Nc3ccccc3Oc3ccc(Cl)cc32)CC1 [loxapine] | 0.0265 ± 0.0088
N=C(N)NC(=N)NCCc1ccccc1 [Phenformin (hydrochloride)] + CN1CCN(C2=Nc3ccccc3Oc3ccc(Cl)cc32)CC1 [loxapine] | 0.0236 ± 0.0019
CC(=O)OCC(CCn1cnc2cnc(N)nc21)COC(C)=O [famciclovir] + CN1CCN(C2=Nc3ccccc3Oc3ccc(Cl)cc32)CC1 [loxapine] | 0.0236 ± 0.0029
C[N+](C)(C)CCCCCC[N+](C)(C)C [hexamethonium (bromide)] + CN1CCN(C2=Nc3ccccc3Oc3ccc(Cl)cc32)CC1 [loxapine] | 0.0215 ± 0.0099
O=P(O)(O)C(O)(Cn1ccnc1)P(=O)(O)O [Zoledronic acid (monohydrate)] + CN1CCN(C2=Nc3ccccc3Oc3ccc(Cl)cc32)CC1 [loxapine] | 0.0237 ± 0.003
CC(C)(C)C(=O)OCOC(=O)[C@@H]1N2C(=O)[C@@H](/N=C/N3CCCCCC3)[C@H]2SC1(C)C [pivmecillinam (hydrochloride)] + CN1CCN(C2=Nc3ccccc3Oc3ccc(Cl)cc32)CC1 [loxapine] | 0.0244 ± 0.0027
C#C[C@]1(O)CC[C@H]2[C@@H]3CCC4=CC(=O)CC[C@@H]4[C@H]3C(=C)C[C@@]21CC [etonogestrel] + CN1CCN(C2=Nc3ccccc3Oc3ccc(Cl)cc32)CC1 [loxapine] | 0.0244 ± 0.012
CC[C@H]1OC(=O)C[C@@H](O)[C@H](C)[C@@H](O[C@@H]2O[C@H](C)[C@@H](O[C@H]3C[C@@](C)(O)[C@@H](O)[C@H](C)O3)[C@H](N(C)C)[C@H]2O)[C@@H](CC=O)C[C@@H](C)C(=O)/C=C/C(C)=C/[C@@H]1CO[C@@H]1O[C@H](C)[C@@H](O)[C@@H](OC)[C@H]1OC [Tylosin] + CN1CCN(C2=Nc3ccccc3Oc3ccc(Cl)cc32)CC1 [loxapine] | 0.0219 ± 0.0051
